Screening data (PubChem BioAssay)
The list is not random: actives were taken first. Their share in the collection is about 2.7%.
ATXN2 expr inh – Primary qHTS for Inhibitors of ATXN expression | Potency, µM (series often up to 57 µM), for inactives: at the top dose activity change, negative = inhibition, actives largely listed as inhibitors | HEK-293 ATXN2-luciferase reporter, luminescence, 24 h | hit rate 0.72% among 360,000; also: % is scaled to controls: 0 for no effect and ±100 for the full control effect; nearly all actives have a fitted effect of over 55% in size
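ATXN2-luciferase reporter cells (luciferase flanked by upstream and downstream ATXN2 gene portions) were treated 24 h at 37 °C with compounds at up to 57 uM. SteadyGlo luminescence gave expression; GF-AFC fluorescence gave viability.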
TGFb inhibitor – qHTS for Inhibitors of TGF-b. HepG2 CAGA-GFP TGF-b/SMAD3 reporter, GFP fluorescence, 18 h; TGF-beta stimulated, 500 pg/mL final. Potency, µM (top dose mostly 46.1 µM), inactives show top-dose activity, negative = inhibition, usual class: inhibitors. hit rate 1.2% among 410,000. AID 588855, 2011; also: % is scaled to controls: 0 for no effect and ±100 for the full control effect; nearly all actives have a fitted effect of over 65% in size
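Read-out: total well GFP (ex488/em500-530) summed from mean per-cell fluorescence. Cells: HEPG2 CAGA-GFP, 1% FBS DMEM, 18 h at 37 degrees C with 500 pg/mL final TGF-beta. Unstimulated wells served as the full-inhibition control; stimulated DMSO wells = 0%.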
ALOX12 inh – Primary qHTS assay for inhibitors of human arachidonate 12S-lipoxygenase (ALOX12): Round 2. purified 12hLO, xylenol orange hydroperoxide absorbance. Potency, µM (series often up to 108 µM), for inactives: top-dose activity change, negative = inhibition, usual class: inhibitors. hit rate 1.1% among 580,000; also: % is scaled to controls: 0 for no effect and ±100 for the full control effect
Target sequence (P18054 whole entry, looked up): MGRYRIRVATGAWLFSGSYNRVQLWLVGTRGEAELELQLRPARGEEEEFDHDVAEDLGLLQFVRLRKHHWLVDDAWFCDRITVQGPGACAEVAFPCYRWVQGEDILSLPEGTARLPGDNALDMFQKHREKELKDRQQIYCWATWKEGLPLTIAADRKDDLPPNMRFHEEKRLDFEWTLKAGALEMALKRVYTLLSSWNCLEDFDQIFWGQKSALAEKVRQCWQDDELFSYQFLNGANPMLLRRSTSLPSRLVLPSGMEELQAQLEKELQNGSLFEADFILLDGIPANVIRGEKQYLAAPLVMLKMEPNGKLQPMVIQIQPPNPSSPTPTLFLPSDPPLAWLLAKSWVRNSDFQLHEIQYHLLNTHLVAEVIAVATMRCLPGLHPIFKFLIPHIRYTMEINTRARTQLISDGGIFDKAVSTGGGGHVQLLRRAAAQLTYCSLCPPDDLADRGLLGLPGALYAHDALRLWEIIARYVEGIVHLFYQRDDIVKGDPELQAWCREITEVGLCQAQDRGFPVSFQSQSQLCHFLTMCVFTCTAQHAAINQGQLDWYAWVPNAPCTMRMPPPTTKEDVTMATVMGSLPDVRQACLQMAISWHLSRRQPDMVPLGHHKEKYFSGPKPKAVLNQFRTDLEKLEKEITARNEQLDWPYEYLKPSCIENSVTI
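Purified human 12hLO at 150 nM in 25 mM Hepes, 0.01% Triton X-100, pH 7.0, preincubated 15 min at room temperature with compound. Reaction started with 40 uM arachidonic acid, 30 min at room temperature. Hydroperoxide measured by Fe-xylenol orange, 573/405 nm absorbance ratio.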
ATXN viability – Viability Counterscreen for Primary qHTS for Inhibitors of ATXN expression; S2 cells (HEK-293 line with an ATXN2-luciferase reporter) viability, CellTiter-Fluor protease fluorescence, 24 h; Potency, µM (series often up to 56.7 µM), hits mostly cytotoxic; hit rate 0.49% among 400,000; AID 651635, 2014; also: nearly all actives have a fitted effect of over 40% in size
HepG2 tox-1 – qHTS for Inhibitors of TGF-b: Cytotox Counterscreen. hit rate 0.76% among 410,000. Potency, µM (titrated, usually from 46.1 µM), for the others: at the highest dose activity change, negative = cytotoxicity, actives largely listed as cytotoxic. HepG2 CAGA-GFP viability, ATP luminescence, 18 h
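HepG2 CAGA-GFP cells (1000/well, DMEM with 1% FBS) received compound, then TGF-beta at 500 pg/mL final, and were incubated 18 hours at 37 degrees C. Viability was read by CellTiter-Glo luminescence. Media-only wells were set as complete cell-killing and DMSO as no toxicity.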
TGFb confirm – qHTS for Inhibitors of TGF-b: Confirmation of Cherry Picks; HepG2 CAGA-GFP TGF-b reporter, GFP fluorescence, 18 h; cells stimulated with TGF-beta, 500 pg/mL; Potency, µM (titrated, usually from 46.1 µM), without a hit: at the highest dose activity, negative = inhibition, hits mostly inhibitors; shares compounds with TGFb inhibitor; hit rate 63% among 1,600; also: % is scaled to controls: 0 for no effect and ±100 for the full control effect; nearly all actives have a fitted effect of over 65% in size
HepG2 tox-2 – qHTS for Inhibitors of TGF-b: Cytotox Counterscreen for Cherry Picks; shares compounds with TGFb inhibitor; HepG2 CAGA-GFP viability, ATP luminescence, 18 h; cells stimulated with TGF-beta, 500 pg/mL; Potency, µM (titrated, usually from 46.1 µM), for the others: at the top dose activity, negative = cytotoxicity, hits mostly inhibitors; hit rate 27% among 1,600; AID 720535, 2013; also: % is scaled to controls: 0 for no effect and ±100 for the full control effect; nearly all actives have a fitted effect of over 70% in size
TGFb CCL64 inh – qHTS for Inhibitors of TGF-b: CCL64 Cells Orthogonal Assay for Cherry Picks. AID 720536, 2013. CCL64 CAGA-GFP reporter, TGF-b stimulated, GFP fluorescence, 18 h. hit rate 41% among 1,600. Potency, µM (doses to about 46.1 µM), for inactives: at the highest dose activity, negative = inhibition, most hits filed as inhibitors. shares compounds with TGFb inhibitor; also: nearly all actives have a fitted effect of over 65% in size
TGFb COP inh – qHTS for Inhibitors of TGF-b: Hit Validation in HepG2 Cells using COP promoter | shares compounds with TGFb inhibitor | hit rate 3% among 1,600 | Potency, µM (top dose mostly 46.1 µM), for the others: at the top dose activity, negative = inhibition, most hits filed as inhibitors | AID 720537, 2013 | HepG2 COP-GFP TGF-b reporter, GFP fluorescence, 18 h; cells stimulated by added recombinant TGF-beta; also: nearly all actives have a fitted effect of over 70% in size
Active calls of the source: *; i = inactive; ? = inconclusive; / = not tested or not shown; ! = not active in a repeat. Calls follow the shape of the dose curve; as a rule, active = well fitted curve in the direction sought with a large enough effect; inconclusive = small, poorly fitted or top-dose-only effect, or another doubt; inactive = no such curve, though single readings can be large; an effect the other way counts as inactive or inconclusive. Potency is read from the fitted curve at half-maximal effect.

SMILES	ATXN2 expr inh	TGFb inhibitor	ALOX12 inh	ATXN viability	HepG2 tox-1	TGFb confirm	HepG2 tox-2	TGFb CCL64 inh	TGFb COP inh
O=C(N/N=C/c1ccncc1)c1ccccn1	12.2%	-7.3%	/	i	-21.4%	/	/	/	/
CC(NC1=CC(=O)c2cccnc2C1=O)C(O)c1ccccc1 (centres undefined)	?	5.01µM*	?	?	5.01µM*	5.8µM*	5.17µM*	?	13µM*
COc1ccccc1-c1cc(C(F)(F)F)nc(S(=O)(=O)CCCC(=O)N2CCOCC2)n1	?	2.24µM*	-0.3%	17.8µM*	-126.2%	1.84µM*	20.6µM*	4.11µM*	?
Cc1cccc(OCCCC(=O)Nc2ccc(S(=O)(=O)Nc3onc(C)c3C)cc2)c1C	2.0%	13.5%	13.2%	i	-18.3%	/	/	/	/
O=[N+]([O-])c1ccc(N/N=C/c2cccnc2)cc1	-1.5%	10µM*	?	i	-13.7%	10.3µM*	?	5.1%	26.9%
Cc1cccc(-c2noc(CNC(=O)CN(C)S(=O)(=O)c3ccc4ccccc4c3)n2)c1	/	/	-2.3%	/	/	/	/	/	/
CCc1ccc(CC)c(C(=O)Cn2c(Cl)nc3c2c(=O)n(C)c(=O)n3C)c1	/	/	-0.8%	/	/	/	/	/	/
NC(=O)CCC(NC(=O)C1(c2ccccc2)CCCC1)C(N)=O (centres undefined)	/	/	2.4%	/	/	/	/	/	/
Cc1cc(/C=N/NC(N)=S)c(C)n1-c1cccc(Cl)c1	-19.3%	11.2µM*	39.8µM*	?	-18.6%	14.6µM*	-24.4%	16.4µM*	43.5%
CC[C@]12c3[nH]c4cc(-c5ccco5)ccc4c3CCN1C(=O)[C@@H](CC(=O)NCc1cccc(C(F)(F)F)c1)C[C@@H]2C(=O)N1CCN(C(=O)C2CC2)CC1	?	10µM*	-23.8%	?	-4.7%	14.6µM*	?	?	25.1%
COc1ccc(-c2csc(NC(=O)c3ccccc3NS(=O)(=O)c3ccc(F)c(F)c3)n2)cc1	7.08µM*	1.78µM*	?	?	-41.9%	2.31µM*	1.46µM*	1.84µM*	-8.7%
OCC1OC(n2cnc3c(NCc4ccco4)ncnc32)C(O)C1O (centres undefined)	?	5.01µM*	-8.6%	?	-88.2%	5.8µM*	18.4µM*	11.6µM*	32.9%
O=C(NCCc1ccccc1)N1CCC(c2noc(-c3cnccn3)n2)C1 (centres undefined)	/	/	32.5%	/	/	/	/	/	/
O=C(CSc1n[nH]c(-c2ccncc2)n1)Nc1ccccn1	-13.4%	11.2µM*	?	i	0.3%	16.4µM*	-0.6%	?	-14.7%
COc1cccc2c1C(=O)c1c(O)c3c(c(O)c1C2=O)C[C@@](O)(C(=O)CO)C[C@@H]3OC1CC(N)C(O)C(C)O1 (some centres undefined)	?	5.62µM*	?	11.9µM*	13.8%	2.59µM*	1.3µM*	3.26µM*	14.7%
CCCN1CCC(=O)N(CCSc2ccccc2)CC1	12.1%	8.9%	-2.9%	i	-2.5%	/	/	/	/
COc1ccc(OC)c(NC(=O)Cn2ccc3c(Cl)cccc32)c1	/	/	1.8%	/	/	/	/	/	/
O=C1CCN(S(=O)(=O)c2ccccc2)CCCC(C(=O)NCc2cc(F)cc(F)c2)CCN1 (centres undefined)	/	/	-15.4%	/	/	/	/	/	/
Cc1n[nH]c(C)c1CCCCOc1ccccc1	-8.7%	-7.6%	-10.3%	i	-13.6%	/	/	/	/
CN1CCc2c([nH]c3ccccc23)C12CCN(C(=O)c1ccccn1)CC2	/	/	22.3%	/	/	/	/	/	/
CCN1CCN(CC(=O)Nc2ccc(Cl)c(S(=O)(=O)N(C)C)c2)CC1	/	-14.8%	-25.1%	i	6.0%	/	/	/	/
N#CC(c1ccc(Cl)cc1)c1ccc2c(C(F)(F)F)cc(C(F)(F)F)nc2n1 (centres undefined)	0.708µM*	3.55µM*	29.1%	2µM*	-38.1%	5.17µM*	6.51µM*	1.46µM*	102.8%
CN(C)C(=O)CN1CCN(c2nc(-c3ccccc3)nc3ccccc23)CC1	/	/	6.5%	/	/	/	/	/	/
COc1ccc(NC(=O)CN2CCc3cc(OC)c(OC)cc3C2c2ccccc2)cc1 (centres undefined)	/	/	13.8%	/	/	/	/	/	/
Cc1cccc(C2(c3cccc(C)c3)CC2C(=O)Nc2ccc([N+](=O)[O-])cc2O)c1 (centres undefined)	?	7.94µM*	?	17.8µM*	11.2µM*	6.51µM*	11.6µM*	7.31µM*	12.4%
SMILES	ATXN2 expr inh	TGFb inhibitor	ALOX12 inh	ATXN viability	HepG2 tox-1	TGFb confirm	HepG2 tox-2	TGFb CCL64 inh	TGFb COP inh
CCOc1cc(C)ccc1OCc1nnc(SCC(=O)NC2CCCCC2)n1C	/	/	14.9%	/	/	/	/	/	/
Cc1cccc(N=Cc2ccccc2[N+](=O)[O-])c1	/	/	7.2%	/	/	/	/	/	/
O=c1c2cn[nH]c2nc(SCc2cc(=O)n3cc(Br)ccc3n2)n1-c1ccc(Br)cc1	-29.6%	?	1.5%	i	-0.1%	/	/	/	/
O=C(Nc1nnc(SCc2ccc(F)cc2)s1)c1ccccn1	?	1.58µM*	-9.9%	?	-32.3%	?	?	18.4µM*	54.7%
N#CC(C(=O)CCc1ccccc1)C(=O)NC1CCCCC1 (centres undefined)	/	/	-21.9%	/	/	/	/	/	/
CC(=O)N1C[C@@H]2CCCN3CCC[C@@H]([C@H]23)[C@H]1CCCC(=O)Nc1ccccc1	/	/	-12.7%	/	/	/	/	/	/
O=C1NC(c2cccc3ccccc23)Nc2ccccc21 (centres undefined)	14.0%	3.55µM*	?	?	-28.7%	2.59µM*	?	6.51µM*	7.8%
CCN(CC)C(=O)[C@H]1CC(CC(=O)NCc2cccc(C(F)(F)F)c2)C(=O)N2CCc3c([nH]c4ccccc34)[C@]12C (some centres undefined)	?	12.6µM*	1.8%	/	-7.0%	20.6µM*	?	14.6µM*	35.1%
O=C(NCc1ccccc1)c1nc(S(=O)(=O)Cc2ccccc2)ncc1Cl	/	6.31µM*	-1.0%	?	8.91µM*!	4.61µM*	5.17µM*	2.31µM*	29.1µM*
CCOC(=O)C(NC(=O)c1ccccc1Cl)(Nc1ccc(OC)cc1OC)C(F)(F)F (centres undefined)	/	/	9.0%	/	/	/	/	/	/
